High-throughput results (PubChem BioAssay)
Fluor 339 460: intrinsic fluorescence of library compounds, ex339/em460 – biochemical, MLSMR library, data from DPM-DC assay, artefact control, profiling panel | compound autofluorescence, ex339/em460 nm, NADH buffer; hits give high values; 1 = no-compound wells, NADH background | fluorescence fold increase at 10 µM | 65,000 compounds, 5.5% hits | AID 709;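 active means at 10 µM, mean starting fluorescence two-fold or more over control wells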;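 further: signal is the first read of a kinetic run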
M1 antagonist: blocks the rat M1 muscarinic receptor response to acetylcholine; 64,000 compounds, 3.4% hits; P08482; B-score at 10 µM; CHO-M1 cells, Fluo-4 calcium, ACh EC80 antagonist mode; hits give low values;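 active means calcium fluorescence response, raw or row-and-column corrected B-score, differing from the plate sample mean either way at a set confidence level, mostly lower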
M1 ag: agonists of M1 muscarinic receptor; CHO-M1 cells, Fluo-4 calcium fluorescence, agonist mode; hits give high values; 64,000 compounds, 3% hits; B-score at 10 µM; AID 626;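 active means fluorescence rise, raw or as B-score row- and column-corrected plate score, outside the 99.7% band of its plate's samples, either direction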
Abs 340nm: absorbance at 340 nm | AID 708 | compound absorbance at 340 nm, fold over control | fold change at 10 µM | 65,000 tested, under 10 active;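 active means at 10 µM dose, initial 340 nm absorbance at least 2 fold that of control wells; inactive means change under 2 fold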;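 further: initial absorbance extrapolated from kinetic A340 decline of NADH oxidation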
WNV NS2B-NS3 inh: inhibitors of West Nile virus NS2B-NS3 protease; P06935; WNV NS2B-NS3 protease, fluorogenic substrate Ex360/Em465; hits give low values; z-score (test concentration not listed); 65,000 compounds, 0.18% hits; AID 577; in the data active means z-score below about -3
Target sequence (P06935 1371-1501 limits assumed): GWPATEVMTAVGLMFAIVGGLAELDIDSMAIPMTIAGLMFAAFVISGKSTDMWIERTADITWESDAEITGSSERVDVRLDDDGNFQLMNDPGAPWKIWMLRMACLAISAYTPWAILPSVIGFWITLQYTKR
Target sequence (P06935 1502-1679 limits assumed): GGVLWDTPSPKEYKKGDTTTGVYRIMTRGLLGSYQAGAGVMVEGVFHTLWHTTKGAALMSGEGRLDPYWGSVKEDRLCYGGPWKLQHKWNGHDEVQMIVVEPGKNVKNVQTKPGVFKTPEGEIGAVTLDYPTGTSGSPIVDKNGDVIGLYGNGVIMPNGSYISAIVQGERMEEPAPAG
BAP1 inh: inhibitors of human BAP1 deubiquitinase; calls only at 20 µM; 72,000 compounds, 0.48% hits; Q92560; recombinant BAP1, Ub-AMC hydrolysis fluorescence kinetic; hits give low values;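 active means activity remaining at or below 50% of control, provided the compound also passes the data quality filters; inactive means the rest, including low values that fail the filters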;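 further: 100% = DMSO wells rate and 0% = substrate alone blank rate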
M1 antag confirm: confirmation of rat M1 muscarinic receptor antagonists; AID 677; calcium response (max-min fluorescence) at 10 µM; 1,700 compounds, 43% hits; shares compounds with M1 antagonist; CHO-M1 cells, Fluo-4 calcium, ACh EC80 antagonism; hits give low values;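 active means calcium response below the same-plate mean of wells given acetylcholine alone at its 80%-effect dose, minus 3 SD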;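 further: raw fluorescence intensity difference in arbitrary instrument units and not normalized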
mGluR4 antag: acts on human mGluR4 in M1 antagonist selectivity test; CHO-mGluR4 calcium flux, Fluo-4 fluorescence, glutamate EC80; hits give low values; shares compounds with M1 antagonist; 1,700 compounds, 0.9% hits; fluorescence response (max-min) at 10 µM; AID 678;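 active means fluorescence response below the plate's average for near-maximal glutamate wells, less 3 SD of those wells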;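 further: raw unnormalized fluorescence span taken in the window right after glutamate addition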
* = called active by the depositor; i = inactive; . = not tested or not shown. Compounds with a hit are over-represented: about 9.7% of the library has one in this group of screens.

SMILES	Fluor 339 460	M1 antagonist	M1 ag	Abs 340nm	WNV NS2B-NS3 inh	BAP1 inh	M1 antag confirm	mGluR4 antag
COc1ccc(N2C(=O)c3ccc(Oc4cccc([N+](=O)[O-])c4)cc3C2=O)cc1	.	.	.	.	.	i	.	.
CCOC(=O)N1CCN(C(=O)c2ccc3c(=O)n(CCOC)c(=O)[nH]c3c2)CC1	1.2	-2.06*	0.269	1.08	1.33	.	482	207
O=C(Nc1nc(-c2ccc([N+](=O)[O-])cc2)cs1)c1ccccc1F	.	.	.	.	.	i	.	.
Cc1nn2c3ccccc3nc2c2ccccc12	1.96	-0.669	1.13	1.09	0.96	i	.	.
c1cc2c(cc1C1CCCN1)OCCCO2 (stereo not given)	1.02	-3.74*	0.527	1	0.15	i	513*	239
O=C(CCC(=O)OCCCC(F)(F)C(F)(F)F)NC1CCCCC1	1	-8.21*	0.591	0.99	-0.08	i	636	233
N#CCCn1c(SCC(=O)N2CCN(S(=O)(=O)c3ccccc3)CC2)nc2ccccc21	1.11	-10.4*	-2.07	1	0.78	i	199*	227
COC(=O)c1ccc(NC(=O)c2cccc(C(=O)OC(C)C)n2)cc1	.	.	.	.	.	i	.	.
CCCn1c(=N)n(CC(O)c2ccccc2)c2ccccc21 (stereo not given)	.	.	.	.	.	i	.	.
Cc1cccc(-n2nc3c(c2NC(=O)c2ccco2)CSC3)c1	.	.	.	.	.	i	.	.
CCN(CC)S(=O)(=O)c1ccc(NS(=O)(=O)c2cccc(C)c2)cc1	1.05	-2.61*	-0.132	1.01	-0.96	i	581	251
CCOc1cccc(OCCCCN2CCCCC2)c1	1.14	-3.07*	0.357	1.06	0.95	i	329*	214
CCOc1ccc(C(=O)Nc2ccc(N3CCN(C)CC3)cc2)cc1Br	1	-3.48*	-0.718	0.98	-0.82	i	361*	242
CC1CCN(CCC(=O)Nc2ccc(Br)cc2)CC1	1.09	-0.168	-0.0312	0.99	-0.12	i	.	.
N#Cc1c(N)nc(SCC(=O)c2cc3ccccc3oc2=O)c(C#N)c1-c1cccs1	.	.	.	.	.	i	.	.
COC(=O)c1ccc(N2C(=O)CC(NCCc3ccc(S(N)(=O)=O)cc3)C2=O)cc1 (stereo not given)	.	.	.	.	.	i	.	.
O=C(c1ccco1)N1CCC(n2nnc3ccccc32)CC1	1.12	-0.587	-0.36	0.99	0.59	i	.	.
O=C(c1ccc(CSCc2ccccc2F)o1)N1CCN(c2ccc(N3CCOCC3)nn2)CC1	2.37*	-1.72*	-0.875	0.98	0.25	i	498*	172
CC(C)(C)P(=O)(CO)c1ccccc1 (stereo not given)	1.13	-2.5*	-0.38	1.07	1.11	i	508	195
CCC(=Nc1ccc(Cc2ccncc2)cc1)c1c(O)n(C)c(=O)n(C)c1=O	1.12	-2.87*	7.65	1.05	0.69	i	548*	224
CC(NC(=O)c1ccc(N(C)C)cc1)C(c1cccs1)N1CCN(C)CC1 (stereo not given)	1	-3.93*	0.187	1.07	0.25	i	632	183
CN1CCc2c(sc3c2C(=O)NC(c2cccc(OCc4ccccc4)c2)N3)C1 (stereo not given)	.	.	.	.	.	i	.	.
COc1ccccc1CN1CCN(C(CC(C)C)c2nnnn2Cc2cccs2)CC1 (stereo not given)	1.16	-2.03*	-0.143	0.97	-1.02	i	558*	210
O=C(c1ccccc1)N1CCN(Cc2ccccn2)CC1	.	.	.	.	.	i	.	.
Cn1c(=O)[nH]c(=O)c2c1nc(Br)n2Cc1ccccc1F	1.06	0.862	-0.819	0.99	0.37	i	.	.
